Test results from PubChem BioAssay (NCATS).
Results filed as inconclusive are left out. Calls of active or inactive are those of the source. Calls come from the whole dose curve; as a rule, active = well fitted curve in the direction sought with a large enough effect; inconclusive = small, poorly fitted or top-dose-only effect, or another doubt; inactive = no such curve, though single readings can be large; an effect the other way counts as inactive or inconclusive.

Experiments:
[1] = tested on: NAD(P)H diaphorase (Clostridium kluyveri); assay: Diaphorse counterscreen qHTS: Assay Interference Panel against the NCATS CANVASS Library (AID 1347362)
How it was run: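 Clostridium kluyveri diaphorase in PBS with 0.01% Tween-20 was preincubated 15 min at room temperature in the dark with compounds (11-point series). Resorufin fluorescence (ex 525/20, em 598/25) was read 5 min after adding resazurin/NADH.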

[2] = biological target: Luciferin 4-monooxygenase (Photinus pyralis) (UniProt P08659); assay: Firefly luciferase counterscreen qHTS: Assay Interference Panel against the NCATS CANVASS Library (AID 1347363); note: series mostly up to about 57 µM
How it was run: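 Purified P. pyralis luciferase was added to compounds (11-point series) preincubated 15 min at room temperature with substrate containing 0.013 mM D-luciferin and 0.013 mM ATP; luminescence was read after 5 min.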

[3] = KB-8-5-11 Cancer Cell Toxicity qHTS against the NCATS CANVASS Library (AID 1347364); note: series mostly up to about 46 µM; nearly all actives have a fitted effect of over 75% in size
How it was run: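 Plate 500 KB-8-5-11 cells per well in DMEM + 10% FBS, add compounds by pin transfer, incubate 72 hr at 37C. Add CellTiter-Glo, wait 10 minutes at room temperature, read luminescence.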

[4] = KB-3-1 Cancer Cell Toxicity qHTS against the NCATS CANVASS Library (AID 1347366); conditions: outcome: dose series up to 46.1 µM; note: nearly all actives have a fitted effect of over 75% in size
How it was run: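 Luminescence from CellTiter-Glo (10 min, room temperature) measured KB-3-1 viability after 72 hr compound exposure at 37C. Cells were seeded at 500/well and tested in an 11-point series.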

[5] = qHTS for ATAD5 Agonist screened against the NCATS CANVASS Library (AID 1347367);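 note: luciferase reporter driven by ATAD5 which rises upon DNA damage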
From the text: Natural products and their derivatives continue to be wellsprings of nascent therapeutic potential. However, many laboratories have limited resources for biological evaluation, leaving their previously isolated or synthesized compounds largely or completely untested. To address this issue, the Canvass library of natural products was assembled (https://tripod.nih.gov/canvass), in collaboration with academic and industry researchers, for quantitative high-throughput screening (qHTS) across a diverse set of cell-based and biochemical assays. The pure (>85% purity by liquid chromatography/mass spectrometry [LC/MS]) Canvass library of 346 natural products were submitted by 45 academic laboratories and companies around the world. […] The library was formatted into 1536-well plates and evaluated in 50 qHTS (in an 11-pnt concentration series) bioassays with broad scope of disease-relevant mechanisms. The resulting data set from 50 different assays was then systematically analyzed to identify overall trends and specific natural products with interesting biological activities. […] Luminescence intensity is proportional to ATAD5 expression. […]
ATAD5 Agonist assay protocol: 1. […] A second readout of luminescence signal was acquired via the ViewLux plate reader using a clear emission filter, 10 second exposure setting. […]

[6] = G06 Cancer Cell Toxicity qHTS against the NCATS CANVASS Library (AID 1347368); note: series mostly up to about 46 µM; nearly all actives have a fitted effect of over 60% in size
How it was run: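 Dog G06 glioma line, 500 cells/well; cpds pin-transferred, 11-pt; 72 hr, 37C/5% CO2; CellTiterGlo luminescence (ATP) endpoint.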

[7] = MCF7 Cancer Cell Toxicity qHTS against the NCATS CANVASS Library (AID 1347369); note: series mostly up to about 46 µM
How it was run: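 Cells seeded at 500/well, then compound pinned. Plates incubated 72 hr at 37C, 5% CO2. CellTiterGlo added; luminescence read.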

[8] = qHTS for ATAD5 Antagonist screened against the NCATS CANVASS Library (AID 1347370);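 note: HEK293T cells carrying an ATAD5 luciferase reporter co-treated with 10 µM 5-fluorouridine; series mostly up to about 46 µM; nearly all actives have a fitted effect of over 65% in size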
How it was run: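 HEK293T cells with stably integrated ATAD5-luciferase reporter, 2000/well, 5 h attachment; compounds plus 10 µM 5-fluorouridine, 16 h at 37 °C. Luciferase luminescence read, with CellTiter-Fluor viability read first.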

[9] = J3T Cancer Cell Toxicity qHTS against the NCATS CANVASS Library (AID 1347371);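 note: J3T is a canine glioma cancer cell line seeded at 500 cells per well; series mostly up to about 46 µM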
How it was run: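 Cells plated at 500 per well, compounds pin-transferred, plates incubated 72 hr at 37C, then CellTiterGlo added and luminescence read to measure ATP content.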

[10] = SDT Cancer Cell Toxicity qHTS against the NCATS CANVASS Library (AID 1347365);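 note: SDT canine glioma cells 500 per well in 1536 well plates; series mostly up to about 46 µM; nearly all actives have a fitted effect of over 60% in size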
How it was run: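 qHTS, SDT dog glioma line, 500 cells/well; cpds 11 pts; 72 hr, 37C, 5% CO2; CellTiterGlo ATP luminescence.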

Measured: outcome

Luciferin 4-monooxygenase (Photinus pyralis), sequence (P08659 whole entry, looked up): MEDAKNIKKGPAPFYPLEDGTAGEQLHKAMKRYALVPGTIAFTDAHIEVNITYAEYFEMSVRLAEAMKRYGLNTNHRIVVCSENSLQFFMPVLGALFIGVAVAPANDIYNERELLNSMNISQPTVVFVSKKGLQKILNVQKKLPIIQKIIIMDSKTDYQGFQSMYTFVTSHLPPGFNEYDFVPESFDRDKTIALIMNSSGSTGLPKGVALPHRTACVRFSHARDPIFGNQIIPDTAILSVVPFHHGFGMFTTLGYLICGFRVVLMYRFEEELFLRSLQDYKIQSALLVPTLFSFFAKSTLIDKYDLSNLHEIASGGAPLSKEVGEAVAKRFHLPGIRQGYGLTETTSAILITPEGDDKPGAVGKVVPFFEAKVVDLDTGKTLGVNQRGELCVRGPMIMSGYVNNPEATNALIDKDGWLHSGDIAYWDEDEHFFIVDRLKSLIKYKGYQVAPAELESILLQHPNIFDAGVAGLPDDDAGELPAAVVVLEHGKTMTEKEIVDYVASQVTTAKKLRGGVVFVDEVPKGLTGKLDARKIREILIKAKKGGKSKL

NCCc1c[nH]c2ccccc12
not listed: [10]
inactive: all other assays above

NCCc1c[nH]c2ccc(O)cc12
not listed: [1]
inactive: all other assays above
